Laboratory results from PubChem BioAssay (NCATS).
Results filed as inconclusive are left out. Active and inactive are the calls of the source. Unless noted, calls follow the shape of the dose curve; as a rule, active = well fitted curve in the direction sought with a large enough effect; inconclusive = small, poorly fitted or top-dose-only effect, or another doubt; inactive = no such curve, though single readings can be large; an effect the other way counts as inactive or inconclusive.

Columns and labels:
[1] = Cytometric Cell-Based qHTS for Inhibitors of the mTORC1 Signaling Pathway in MEF (Tsc2-/-, p53-/-) Cells (AID 2660);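 also: Tsc2 and p53 null MEFs carrying empty vector with compound for 24 h; percent of cells above a phospho-rpS6 to PI ratio cutoff in each well; series mostly up to about 38 µM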
Method in brief: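 Immunofluorescence qHTS of rpS6 Ser235/236 phosphorylation: MEFs (Tsc2-/-, p53-/-) treated 24 h, 37 C, in DMEM + 10% FBS. Alexa-488 signal normalized to PI count, referenced to rapamycin (7.5 nM) and DMSO; PI cell number recorded for viability.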

[2] = High Content Imaging Cell-Based qHTS for Inhibitors of the mTORC1 Signaling Pathway in MEF Cells (AID 2667); also: potency is read from the fitted curve at half-maximal effect
Method in brief: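 Fixed-cell imaging of phospho-S6 (Ser235/236, Alexa-488) after 24 hrs of compound treatment at 37 degree Celsius. Signal was normalized to Hoechst, and thresholds from the highest and lowest wells split cells into % active versus % non-active.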

[3] = Cytometry Cell-Based qHTS for Inhibitors of the mTORC1 Signaling Pathway in MEF cells (AID 2668); also: potency is read from the fitted curve at half-maximal effect
Method in brief: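 WT MEFs (Tsc2-/-, p53-/- stably re-expressing WT Tsc2) in DMEM + 10% FBS received compounds 24 hrs after plating, for 24 hrs at 37 degree Celsius. Fixed cells stained with Alexa-488 anti-phospho-rpS6 Ser235/236 and propidium iodide; laser-scanning cytometry read-out.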

[4] = Validation screen for small molecules that induce DNA re-replication in MCF 10A normal breast cells (AID 463097); also: nearly all actives have a fitted effect of over 60% in size; also: potency is read from the fitted curve at half-maximal effect
Method in brief: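 Readout: Hoechst nuclear fluorescence intensity, 405 ex / 500-530 em, by scanning plate imager; re-replication scored as increase in nuclei with elevated DNA content. Cells exposed to compound 48 hr, 37 C, 5% CO2 beforehand.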

[5] = molecular target: Ubiquitin carboxyl-terminal hydrolase 2 (Homo sapiens) (UniProt O75604); test: qHTS Validation Assay for Inhibitors of Ubiquitin-specific Protease USP2a Using CHOP2 as the Reporter (AID 463106); also: potency is read from the fitted curve at half-maximal effect
Sequence of Ubiquitin carboxyl-terminal hydrolase 2 (Homo sapiens) (O75604 whole entry, looked up): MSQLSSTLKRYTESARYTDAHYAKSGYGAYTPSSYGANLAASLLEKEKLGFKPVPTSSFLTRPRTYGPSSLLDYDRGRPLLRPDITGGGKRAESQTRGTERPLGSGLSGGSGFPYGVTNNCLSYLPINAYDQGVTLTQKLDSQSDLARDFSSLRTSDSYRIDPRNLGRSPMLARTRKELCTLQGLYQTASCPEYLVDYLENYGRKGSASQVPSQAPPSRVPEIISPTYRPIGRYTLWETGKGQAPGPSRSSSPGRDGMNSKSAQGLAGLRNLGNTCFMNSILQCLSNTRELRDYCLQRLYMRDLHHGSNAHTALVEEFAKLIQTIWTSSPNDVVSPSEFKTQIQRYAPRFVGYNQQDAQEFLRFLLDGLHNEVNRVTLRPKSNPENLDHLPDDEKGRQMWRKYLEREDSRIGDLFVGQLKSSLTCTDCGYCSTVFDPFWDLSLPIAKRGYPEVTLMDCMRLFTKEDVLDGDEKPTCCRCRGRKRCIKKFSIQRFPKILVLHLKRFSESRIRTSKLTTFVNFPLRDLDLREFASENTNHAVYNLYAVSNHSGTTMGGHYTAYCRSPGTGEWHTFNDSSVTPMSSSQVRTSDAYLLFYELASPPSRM
Method in brief: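 Inhibition is expressed relative to NEM as the full-inhibition control, with concentration-response curves classed by fit quality, magnitude and activity. Enzyme (USP2 core, 10nM) meets 25nM Ub-CHOP2 after compound preincubation; readings are taken at 60min.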

[6] = molecular target: DNA polymerase III PolC-type (Bacillus subtilis (strain 168)) (UniProt P13267); test: qHTS Validation Assay for the Inhibitors of DNA Replication in Gram-Positive Bacteria (AID 485295); also: potency is read from the fitted curve at half-maximal effect
Sequence of DNA polymerase III PolC-type (Bacillus subtilis (strain 168)) (P13267 whole entry, looked up): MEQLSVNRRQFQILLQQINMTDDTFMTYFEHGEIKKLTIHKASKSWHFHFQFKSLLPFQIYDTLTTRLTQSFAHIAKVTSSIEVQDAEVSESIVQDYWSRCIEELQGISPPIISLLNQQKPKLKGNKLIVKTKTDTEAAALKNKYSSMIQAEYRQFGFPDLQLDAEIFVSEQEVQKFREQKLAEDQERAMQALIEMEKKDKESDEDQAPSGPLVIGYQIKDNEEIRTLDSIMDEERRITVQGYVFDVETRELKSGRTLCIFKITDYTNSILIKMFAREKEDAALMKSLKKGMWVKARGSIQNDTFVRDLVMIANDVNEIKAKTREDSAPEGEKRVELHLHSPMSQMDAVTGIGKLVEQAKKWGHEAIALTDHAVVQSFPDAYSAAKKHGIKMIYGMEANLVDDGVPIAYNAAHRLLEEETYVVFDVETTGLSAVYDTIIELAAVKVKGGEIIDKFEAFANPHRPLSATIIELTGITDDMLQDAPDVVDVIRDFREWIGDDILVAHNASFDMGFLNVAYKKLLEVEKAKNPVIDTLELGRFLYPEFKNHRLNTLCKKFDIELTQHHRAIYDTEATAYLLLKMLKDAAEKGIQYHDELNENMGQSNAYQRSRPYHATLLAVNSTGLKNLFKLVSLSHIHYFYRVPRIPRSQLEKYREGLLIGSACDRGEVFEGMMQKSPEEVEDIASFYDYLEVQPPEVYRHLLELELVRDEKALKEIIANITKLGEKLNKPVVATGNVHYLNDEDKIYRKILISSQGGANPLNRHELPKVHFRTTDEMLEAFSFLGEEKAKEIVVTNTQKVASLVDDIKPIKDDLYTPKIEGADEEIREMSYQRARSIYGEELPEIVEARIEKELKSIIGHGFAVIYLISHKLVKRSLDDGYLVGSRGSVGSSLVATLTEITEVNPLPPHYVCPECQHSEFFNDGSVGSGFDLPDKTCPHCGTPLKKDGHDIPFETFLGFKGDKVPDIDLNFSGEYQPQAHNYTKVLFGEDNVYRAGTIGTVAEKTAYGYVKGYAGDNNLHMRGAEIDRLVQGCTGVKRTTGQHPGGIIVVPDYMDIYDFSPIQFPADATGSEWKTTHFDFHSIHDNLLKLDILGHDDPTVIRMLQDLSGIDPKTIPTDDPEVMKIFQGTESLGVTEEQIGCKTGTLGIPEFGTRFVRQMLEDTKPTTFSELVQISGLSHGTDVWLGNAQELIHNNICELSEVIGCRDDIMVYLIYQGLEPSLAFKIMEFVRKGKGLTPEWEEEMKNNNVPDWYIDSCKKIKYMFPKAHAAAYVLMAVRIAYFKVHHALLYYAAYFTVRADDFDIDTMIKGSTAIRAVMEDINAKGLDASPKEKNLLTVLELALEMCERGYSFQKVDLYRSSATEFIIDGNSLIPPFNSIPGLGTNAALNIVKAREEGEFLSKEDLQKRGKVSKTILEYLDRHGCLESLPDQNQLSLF
Method in brief: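 Reconstituted B. subtilis holoenzyme (Pol III, beta clamp, SSB, primase) was preincubated with compound at room temperature, then given single-stranded circular M13Gori plus dNTPs and NTPs. EDTA-containing PicoGreen stopped the reaction, and dsDNA product was read by fluorescence.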

[7] = molecular target: Tumor susceptibility gene 101 protein (Homo sapiens) (UniProt Q99816); test: qHTS Validation Assay for Iinhibitors of HIV-1 Budding by Blocking the Interaction of PTAP/TSG101 (AID 485342; calls by dose curve)
Sequence of Tumor susceptibility gene 101 protein (Homo sapiens) (Q99816 whole entry, looked up, the tested form may be a part): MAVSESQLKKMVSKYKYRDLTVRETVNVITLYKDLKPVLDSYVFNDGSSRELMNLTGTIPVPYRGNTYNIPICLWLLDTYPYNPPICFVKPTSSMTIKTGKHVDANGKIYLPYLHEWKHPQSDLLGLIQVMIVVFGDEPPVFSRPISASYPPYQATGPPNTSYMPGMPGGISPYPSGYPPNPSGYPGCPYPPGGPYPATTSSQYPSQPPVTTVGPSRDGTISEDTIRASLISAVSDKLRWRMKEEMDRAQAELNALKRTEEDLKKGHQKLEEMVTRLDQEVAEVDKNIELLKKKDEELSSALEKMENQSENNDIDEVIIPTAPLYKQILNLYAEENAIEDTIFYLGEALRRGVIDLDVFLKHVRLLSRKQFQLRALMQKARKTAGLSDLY
Method in brief: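 Tsg101 binding domain (10 uM final) in pH 7.5 HEPES/NaCl/Tween 20/EDTA/TCEP buffer was mixed with pin-transferred compounds, then FITC-labeled PTAP peptide (50 nM final) was added; after 20 min at r.t., fluorescence polarization was read.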

[8] = High Content Imaging Cell-Based qHTS for Inhibitors of the mTORC1 Signaling Pathway in MEF (Tsc2-/-, p53-/-) Cells (AID 2666);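 also: percent of cells scored positive for phospho-rpS6 Ser235/236 immunostaining by imaging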; also: potency is read from the fitted curve at half-maximal effect
Method in brief: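 Inhibition of rpS6 phosphorylation is measured by immunofluorescence imaging in empty-vector Tsc2-/-, p53-/- mouse embryonic fibroblasts after 24 hrs compound exposure at 37 degree Celsius. Results are reported as % positive cells per well.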

[9] = qHTS Validation Assay to Find Inhibitors of Chronic Active B-Cell Receptor Signaling (AID 485345; active = well fitted curve in the direction sought with a large enough effect in the main read-out, with a control signal flat, not every such curve was filed as active)
Method in brief: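 TMD8 ABC-DLBCL cells with dox-inducible green luciferase–IκBα fusion and red native luciferase; compounds 46 uM–3 nM, 4 h at 37C with doxycycline in 0.5% FBS IMDM. Green/red ratio normalized to basal and 10 uM MG-132.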

Measured: Potency

O=C(O)c1ccccc1Nc1cccc(OCc2ccc3ccccc3n2)c1
not listed: [8] | [9]
inactive: all other assays above

Cc1nc2c(OCc3ccccc3)cccn2c1CC#N
not listed: [5] | [8] | [9]
inactive: all other assays above

CCCCCCC(=O)OC1CC(C)(C)NC(C)(C)C1
not listed: [2] | [3] | [4]
inactive: all other assays above

CN(C)CCCc1cc(C(=O)Nc2ccc(-c3ccncc3)cc2)ccc1O
inactive: [1] | [8] | [5] | [6] | [7]

COc1ccccc1N1CCN(CCCCNC(=O)c2ccc3ccccc3c2)CC1
not listed: [2] | [3]
inactive: all other assays above

O=c1ccc2c(OCCCCc3ccccc3)c3ccoc3cc2o1
not listed: [8] | [9]
inactive: all other assays above

CCCn1c(=O)c2[nH]c(C3CCCC3)nc2n(CCC)c1=O
inactive: [1] | [8] | [5] | [6] | [7]

NC(=Nc1ccccc1)NC(=O)c1nc(Cl)c(N)nc1N
active: [4] 14.1 µM
not listed: [8] | [9]
inactive: all other assays above

N#Cc1cc2nc(O)c(O)nc2cc1[N+](=O)[O-]
not listed: [5] | [8]
inactive: all other assays above

COC(=O)C(N)Cc1ccc(Cl)cc1 (configuration not stated)
not listed: [2] | [3]
inactive: all other assays above

NCCC1CCCC(CCN)N1 (configuration not stated)
not listed: [7] | [8]
inactive: all other assays above

Nc1ncnc2c1nc(Br)n2C1OC2COP(=O)(O)O[C@@H]2C1O (some centres not stated)
inactive: [1] | [8] | [3] | [6] | [9]

COc1cc(CNC(=O)CCCCCCC(C)C)ccc1O
not listed: [8]
inactive: all other assays above

CNc1cc(NS(=O)(=O)c2ccc(N)cc2)nc(NC)n1
not listed: [2] | [3]
inactive: all other assays above

NC(=O)CC[C@H](N)C(=O)O
not listed: [8]
inactive: all other assays above

C[C@H](O)C(=O)C1=Nc2c(nc(N)[nH]c2=O)NC1
not listed: [8]
inactive: all other assays above

Nc1ccc(CCNc2ncnc3c2ncn3C2OC(CO)C(O)C2O)cc1 (configuration not stated)
not listed: [8] | [9]
inactive: all other assays above

N#C/C(=C\c1ccc(O)c(O)c1)C(=O)NCCc1ccccc1
active: [3] 10.4 µM
inactive: [1] | [8] | [5] | [6] | [7]

CN[C@H](CC(=O)O)C(=O)O
not listed: [8]
inactive: all other assays above

COc1cc(C(O)CO)ccc1O (configuration not stated)
not listed: [2] | [3]
inactive: all other assays above

C=CC[C@H](N)C(=O)O
not listed: [8]
inactive: all other assays above

N#CC(=C(\N)Sc1ccccc1N)/C(C#N)=C(/N)Sc1ccccc1N
inactive: [1] | [8] | [5] | [6] | [7]
active: [4] 7.94 µM

[N-]=[N+]=Nc1ccc(C(=O)CSC[C@H](NC(=O)CC[C@H](N)C(=O)O)C(=O)NCC(=O)O)cc1
inactive: [1] | [8] | [3] | [7] | [9]

OC[C@H]1NC[C@@H](O)[C@@H]1O
not listed: [8]
inactive: all other assays above

Cc1nc(N=Nc2ccc(S(=O)(=O)O)cc2S(=O)(=O)O)c(COP(=O)(O)O)c(C=O)c1O
not listed: [8]
inactive: all other assays above

CC(C)(C)NCC(O)COc1cccc2[nH]c(=O)[nH]c12 (configuration not stated)
not listed: [7] | [8]
inactive: all other assays above

c1ccc2c(c1)CC(N1CCN(c3cccc4c3OCCO4)CC1)C2
not listed: [5] | [7] | [8]
inactive: all other assays above

CN(C)S(=O)(=O)c1ccc2c(c1)/C(=C/c1cc3c([nH]1)CCCC3)C(=O)N2
inactive: [8] | [5] | [6] | [7]

COc1ccc(NC(=O)c2ccc(-c3ccc(-c4noc(C)n4)cc3C)cc2)cc1N1CCN(C)CC1
active: [2] 5.85 µM | [3] 5.85 µM | [4] 12.6 µM
inactive: [5] | [6] | [7]

O=c1[nH]c2ccccc2c2ccccc12
inactive: [1] | [3] | [4] | [6]

O=C(N[C@@H](Cc1ccccc1)C(=O)CCl)OCc1ccccc1
active: [2] 5.21 µM | [4] 2.82 µM
inactive: [5] | [6] | [7]

Nc1nc2ccc(Cl)cc2c2nc(-c3ccco3)nn12
inactive: [8] | [5] | [6] | [7]

Cc1cccc(C)c1OCC(N)C(C)C (configuration not stated)
not listed: [2] | [7] | [8]
inactive: all other assays above

COC(=O)[C@H](NC(=O)c1cc(-c2ccccc2)nc2ccccc12)c1ccccc1
not listed: [1] | [9]
inactive: all other assays above

N#Cc1cc([N+](=O)[O-])c2sc(C(N)=O)[n+]([O-])c2c1
inactive: [2] | [5] | [6] | [7]
active: [8] 18.5 µM

CC(C)NC[C@H](O)COc1ccc(CC(N)=O)cc1
not listed: [1]
inactive: all other assays above

CCCCCCCC/C=C\CCCCCCCC(=O)NCCc1ccc(O)c(O)c1
inactive: [7]
active: [2] 5.21 µM | [3] 3.69 µM | [6] 18.9 µM

COc1cc(/C=C(\C#N)C(=O)Nc2nnc(C(F)(F)F)s2)ccc1OCc1ccc(C(F)(F)F)cc1C(F)(F)F
inactive: [1] | [2] | [3] | [7]
active: [6] 10.6 µM

c1ccc(C(NCc2cccnc2)(c2ccccc2)c2ccccc2)cc1
not listed: [4] | [8] | [9]
inactive: all other assays above

NC1C=CC=C(C(=O)O)C1 (configuration not stated)
not listed: [5] | [8]
inactive: all other assays above

O=C(O)C1=CC(=C(c2ccc(O)c(C(=O)O)c2)c2ccc(O)c(C(=O)O)c2)C=CC1=O
inactive: [1] | [2] | [3] | [7]
active: [5] 1.04 µM | [6] 3.36 µM

CCC1(O)CC2CN(CCc3c([nH]c4ccccc34)[C@@](C(=O)OC)(c3cc4c(cc3OC)N(C)C3[C@]45CCN4CC=C[C@@](CC)([C@@H](OC(C)=O)[C@]3(O)C(=O)OC)[C@H]45)C2)C1 (some centres not stated)
active: [4] 0.0501 µM
inactive: [8] | [5] | [6] | [7]

Cc1cccc(C2CN(C)CCc3c2cc(O)c(O)c3Cl)c1 (configuration not stated)
not listed: [1] | [3]
inactive: all other assays above

O=c1oc(Cl)c(Cl)c2ccccc12
inactive: [5] | [6] | [7]

CC(C)C[C@H](NC(=O)[C@H](O)[C@H](N)Cc1ccccc1)C(=O)O
not listed: [3] | [8]
inactive: all other assays above

O=C1Cc2c([nH]c3ccc(Br)cc23)-c2ccccc2N1
inactive: [2] | [5] | [6] | [7]
active: [4] 6.31 µM

COc1cc(CC(=O)O)ccc1O
not listed: [2] | [8]
inactive: all other assays above

c1ccc(C(NCCNC(c2ccccc2)c2ccccc2)c2ccccc2)cc1
inactive: [1] | [5] | [6] | [7]
active: [3] 18.5 µM

S=C(S)N1CCCC1
inactive: [5] | [6] | [7] | [9]

CCCCCCCCCC(=O)NC(CN1CCOCC1)[C@H](O)c1ccccc1 (some centres not stated)
inactive: [1] | [5] | [6] | [7] | [9]

C=C1C(=O)O[C@@H]2[C@H]3O[C@]3(C)CCC=C(C)CC[C@@H]12
active: [4] 14.1 µM
inactive: [8] | [2] | [5] | [6] | [7]

CNCCc1cnc(CCC(c2ccccc2)c2ccccc2)[nH]1
active: [3] 11.7 µM
inactive: [5] | [6] | [7]

CC(C)NCC(O)COc1ccc(CC(N)=O)cc1 (configuration not stated)
not listed: [1]
inactive: all other assays above

NC(C(=O)N[C@@H]1C(=O)N2C(C(=O)O)=C(Cl)CS[C@H]12)c1ccccc1 (some centres not stated)
not listed: [2] | [8]
inactive: all other assays above

CC(O)C(O)[C@H]1CNc2nc(N)[nH]c(=O)c2N1 (some centres not stated)
not listed: [4] | [8]
inactive: all other assays above

Clc1nccc2c1ccc1ccccc12
not listed: [2] | [3] | [8]
inactive: all other assays above

OC1(c2ccc(Cl)cc2)CCN(Cc2c[nH]c3ccccc23)CC1
inactive: [1] | [4] | [5] | [6] | [7]

COc1cc([C@@H]2c3cc4c(cc3[C@H](O)C3COC(=O)[C@@H]32)OCO4)cc(OC)c1OC (some centres not stated)
inactive: [8] | [6] | [7]

C=CCN1CCc2c(cc(O)c(O)c2Cl)C(c2ccccc2)C1 (configuration not stated)
inactive: [1] | [5] | [6] | [7] | [9]

C=CCn1c(=O)c2c(nc(-c3ccc(S(=O)(=O)O)cc3)n2C)n(C)c1=O
not listed: [5] | [8]
inactive: all other assays above

C=C1C[C@@]23CC[C@H]4[C@@](C)(CCC[C@@]4(C)C(=O)O)[C@@H]2CC[C@]1(O)C3
not listed: [4] | [5] | [8]
inactive: all other assays above

COc1cc(/C=C(\C#N)C(=O)c2ccc(O)c(O)c2)cc(I)c1O
active: [5] 14.7 µM
inactive: [1] | [2] | [3] | [7]

CN(CC[C@@H](Oc1ccc(C(F)(F)F)cc1)c1ccccc1)CC(=O)O
not listed: [4] | [8]
inactive: all other assays above

CCCn1c(=O)c(C)cn2nc(N)nc12
not listed: [4] | [8]
inactive: all other assays above

Cc1cc2c(cc1Cl)N(C(=O)Nc1ccnc3ccccc13)CC2
not listed: [2] | [3] | [8]
inactive: all other assays above
